Rows were chosen to be rich in hits. Some 3.7% of all compounds tested hit in one or more screens of this group.
Nrf2 activator – qHTS of Nrf2 Activators. 0.31% of 410,000 active. Potency, µM (highest dose often 46.1 µM), for inactives: at the highest dose activation, hits mostly activators. AID 624171, 2012. AREc32 ARE-luciferase reporter (MCF7-derived line), luminescence, 24 h; note: potency is the fitted concentration of half-maximal effect; % of control where 0% means no effect; nearly all actives have a fitted effect of over 65% in size
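Luciferase luminescence (Steady-Glo, 30 min at room temperature) served as the read-out of ARE activation in AREc32 cells treated with compounds for 24 hr at 37 deg C.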
miR-21 act – qHTS Assay for Modulators of miRNAs and/orActivators of miR-21. Potency, µM (series often up to 38.3 µM), inactives show at the top dose activity change, positive = activation, usual class: activators. 340,000 tested, under 10 active. AID 2288, 2010. HeLa miR-21 FLuc reporter, luciferase, 48 h;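 note: % of control where 0% means no effect; miR-21 action dims this reporter so a rising signal means less miR-21 action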
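HeLa miR-21-FLuc reporter line, endogenous miR-21; 2000 cells/well in DMEM/10% FBS; compound titration up to ~40uM final, 48 h, 37 degree Celsius; luciferase detection reagent, 15 min lysis, CCD luminescence.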
Nrf2 inh – Nrf2 qHTS screen for inhibitors | A549 ARE-Fluc reporter, luciferase luminescence, 18-24 h | 2.1% of 360,000 active | AID 504444, 2011 | Potency, µM (doses to about 46 µM), without a hit: top-dose activity change, negative = inhibition, most hits filed as inhibitors; note: potency is the fitted concentration of half-maximal effect; % is set by controls: 0 for no effect and ±100 for the full control effect; nearly all actives have a fitted effect of over 60% in size
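A549 ARE_Fluc cells (5000/well, 5% FBS OPTI-MEM) pre-incubated 2 h, then treated with compounds 18-24 h at 37C/5% CO2 in concentration-response. CellTiter-Fluor viability read first; BugLite luciferase luminescence after 15 min at room temperature gives Nrf2 activity.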
p53 reactivator – qHTS assay for re-activators of p53 using a Luc reporter | 0.063% of 320,000 active | Potency, µM (titrated, usually from 92.2 µM), for the others: at the highest dose activity change, positive = activation, actives largely listed as activators | H1299 p53-A138V BP100-luciferase reporter, luminescence, 24 h; note: potency is the fitted concentration of half-maximal effect; % of control where 0% means no effect; nearly all actives have a fitted effect of over 45% in size
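p53-null H1299 cells stably carrying temperature-sensitive p53-A138V and a BP100-luciferase reporter were pinned with compounds (4-point, 1:5 series) and held 24 hrs at 37 deg C. Luminescence was read 10 min after detection reagent.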
ClpP mod – qHTS Assay for Activators of ClpP; purified B. subtilis ClpP, FRET peptide cleavage, 20 min; 1.9% of 340,000 active; Potency, µM (top dose mostly 57.5 µM), for the others: top-dose activity change, negative = active; active = well fitted falling curve with a large enough effect; inconclusive = small, poorly fitted or top-dose-only effect; inactive = no such curve, though single readings can be large or run the other way; note: potency is the fitted concentration of half-maximal effect; the source files actives as falling curves though it sought activators and does not explain the sign; nearly all actives have a fitted effect of over 65% in size
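Buffer: 100 mM Tris/HCl pH8, 100 mM KCl, 0.05% low protease BSA, 2.5% glycerol, 0.01% Tween-20. ClpP 10 microg/mL final; 20 min RT; delta FRET normalized to ADEP and DMSO controls.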
A549 viability – Nrf2 qHTS screen for inhibitors: counterscreen for cytotoxicity. A549 ARE-Fluc cells, CellTiter-Fluor viability, 18-24 h. Potency, µM (highest dose often 46 µM), for the others: at the highest dose activity change, negative = cytotoxicity, usual class: inhibitors. 0.16% of 390,000 active. AID 504648, 2011; note: potency is the fitted concentration of half-maximal effect; % is set by controls: 0 for no effect and ±100 for the full control effect
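Cytotoxicity counterscreen: CellTiter-Fluor fluorescence was measured in A549 ARE_Fluc cells after 18-24 h of compound exposure in a concentration series. The subsequent BugLite luminescent read reports ARE-luciferase activity.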
* = called active by the depositor; ? = inconclusive; nt = no result given; ! = not confirmed by another sample; [ ] = remark or other dose. Unless noted, calls come from the whole dose curve; as a rule, active = well fitted curve in the direction sought with a large enough effect; inconclusive = small, poorly fitted or top-dose-only effect, or another doubt; inactive = no such curve, though single readings can be large; an effect the other way counts as inactive or inconclusive.

SMILES	Nrf2 activator	miR-21 act	Nrf2 inh	p53 reactivator	ClpP mod	A549 viability
Clc1ccc2[nH]cc(-c3nnnn3-c3ccc4ccccc4c3)c2c1	0%	10%	18µM*	11%	?	-27%
Cc1ccc(/C(N)=N/OC(=O)c2ccco2)cc1	24%	-46%	?	18µM*	0%	0%
O=C(Nc1ccccc1)Nc1ncc([N+](=O)[O-])s1	0%	28%	?	-5%	nt	23µM*
O=C(C(Cc1ccccc1)N1C(=O)C2C3C=CC(C3)C2C1=O)N1CCCCC1 (stereo not given)	1%	-1%	-24%	-9%	20µM*	-13%
CCC(C(=O)NCCc1cc(OC)ccc1OC)n1nc(C)c2sc3ccccc3c2c1=O (stereo not given)	-1%	-16%	?	nt	-5%	-11%
CCN(CC)C(=O)Cn1cc(S(=O)(=O)CC(=O)Nc2ccccc2C)c2ccccc21	0%	nt	13%	nt	28µM*	-9%
CC(C)(C)N1C(=O)c2ccc(C(=O)Nc3ccc(-c4nc5ccccc5[nH]4)cc3)cc2C1=O	-1%	-22%	-5%	?	?	1%
O=C(c1cc2c(=O)oc3ccccc3c2s1)N1CCN(c2cccc(Cl)c2)CC1	2%	0%	-4%[9.27 µM]	nt	-3%	2%
Cc1cc2c(cc1C)N(C(=O)CCl)CCN2C(=O)CCl	11µM*	nt	?	nt	2%	-5%
CCC(C)(C)C1CCc2c(sc(N)c2C(N)=O)C1 (stereo not given)	3%	16%	18µM*	7%	-4%	8%
Fc1ccccc1-n1ncc2c1ncn1nc(COc3ccc(Cl)cc3)nc21	0%	2%	12%	nt	4%	1%
COCCOC(=O)CSc1ncccc1-c1nc2cc(C)c(C)cc2[nH]1	3%	-4%	15µM*	24%	4%	2%
CCCCCCn1c2c(c(=N)c3c1CCC3)CCC2	4%	?	15µM*	-14%	-2%	-6%
O=S(=O)(c1ccc2c(c1)OCCO2)N1CCN(S(=O)(=O)c2cccc[n+]2[O-])CC1	nt	nt	11%	nt	nt	1%
O=C(CSc1ccc(F)cc1)N1CCC(c2nc3ccccc3s2)CC1	4%	19%	18µM*	-1%	3%	-10%
O=C(COc1ccc(Cl)cc1Cl)NCC1(N2CCOCC2)CCCCC1	0%	nt	23µM*	-3%	1%	0%
O=C(NCC1CCCN1S(=O)(=O)c1cccs1)c1ccc(F)cc1 (stereo not given)	0%	nt	-19%	2%	?	2%
COc1ccc(-c2nnc(NC(=O)c3ccc([N+](=O)[O-])o3)o2)c(OC)c1	?	4%	?	18%	-1%	?
COc1ccc(/C=N/NC(=O)c2ccco2)cc1Cn1nc(C)c([N+](=O)[O-])c1C	4%	6%	16µM*	-3%	0%	?
CCOC(=O)C1CCCN(C(=O)c2ccc3nc(-c4ccccc4)c(-c4ccccc4)nc3c2)C1 (stereo not given)	1%	14%	-14%	-8%	4%	1%
Cc1ccc2nc(-c3ccc(Cl)c(NC(=O)COc4cccc(C)c4C)c3)oc2c1	8%	-44%	?	nt	-16%	-1%
Cc1cccc(NC(=O)c2oc3ccccc3c2NC(=O)Cc2coc3c(C)c(C)ccc23)c1	1%	-18%	-8%	nt	?	8%
COc1ccc(CN(C)C(=O)c2cccc(S(=O)(=O)N3CCCc4ccccc43)c2)c(OC)c1OC	-1%	nt	23µM*	nt	0%	?
Cc1cccc(CSc2ncnc3c2cnn3Cc2ccccc2)c1	0%	-1%	?	5%	-3%	-19%
COc1ccc(S(=O)(=O)NCc2ccco2)c2ccccc12	?	-8%	3.7µM*	0%	-6%	?
SMILES	Nrf2 activator	miR-21 act	Nrf2 inh	p53 reactivator	ClpP mod	A549 viability
Cc1nc2sccn2c1-c1csc(NCc2ccccc2)n1	7%	12%	8.2µM*	4%	0%	-14%
COc1ccc(Nc2nc(N3CCCC3)nc3ccccc23)c(OC)c1	23%	22%	?	-24%	-7%	18µM*
CNc1sc(C(=O)c2ccccc2F)c(N)c1-c1nc2ccccc2s1	10µM*	-32%	?	?	1%	-15%
CCN(CC(=O)NC1CCS(=O)(=O)C1)S(=O)(=O)c1ccc2ccccc2c1 (stereo not given)	0%	1%	8%	-2%	25µM*	4%
CN1CC2(Cc3c1ccc1ccccc31)C(=O)OC(C)(C)OC2=O	6%	-3%	?	-8%	14µM*!	?
CCc1cccc(N2C(=O)CSC23C(=O)Nc2ccccc23)c1 (stereo not given)	-1%	-2%	-8%	nt	0%	-3%
COc1ccc(OC)c(C(=O)N(C[C@H]2CC[C@@H]([C@@H]3CC[C@H](CO)O3)O2)C(C(=O)NC(C)(C)C)c2ccc(-c3ccccc3)cc2)c1 (stereo not given in full)	5%	nt	26µM*	-14%	-7%	?
CC(=O)Nc1ccc(NC(=O)c2ccc(NS(=O)(=O)c3cc(C(C)(C)C)cc(C)c3C)cc2)cc1	3%	-1%	?	-16%	28µM*	-19%
C=C1CCN(C(Cc2ccccc2)C(=O)O)S(=O)(=O)c2ccccc21 (stereo not given)	nt	nt	-6%	nt	nt	-4%
COc1ccc(N/C=C/C(=O)c2ccccc2)cc1	0%	-19%	?	-3%	-1%	-6%
COCc1cc(C)nc(N2CCN(c3ccccc3)CC2)c1C#N	0%	-5%	?	-9%	-10%	-9%
CCN(CC)CCOC(=O)c1ccc(NC(=O)c2cc3c(s2)-c2ccccc2OC3)cc1	7%	-14%	?	nt	4%	?
O=C(NC1CCN(Cc2ccccc2)CC1)c1cccc(S(=O)(=O)Nc2ccc(Br)cc2)c1	4%	nt	?	-1%	-1%	-16%
COC(=O)c1ccc(NS(=O)(=O)c2cc3c4c(c2)CCC(=O)N4CCC3)cc1	5%	nt	23µM*	-1%	-2%	0%

Compound activity (PubChem BioAssay)
